Assay results taken from the supplement of paper PMC6763611.

Test system: Plasmodium falciparum NF54
Assay: growth inhibition relative to untreated control; higher = more inhibition
Settings: 72 h
Outline: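 Two media were used: minimal RPMI, and minimal RPMI carrying the chorismate end-products folate, pABA, pHBA, tyrosine, phenylalanine and tryptophan at 2.2 μM, 7.3 μM, 7.3 μM, 111 μM and 90 μM for the first five. In these media, P. falciparum NF54 ring stages (1% hematocrit, 1% parasitemia, 100 μL/well) were exposed in dark 96-well half-area plates to a single 5 μM or 1 μM test-compound dose for 72 h at 37 °C. Growth inhibition was then assessed with SYBR Green against untreated wells, subtracting background from uninfected erythrocytes.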

[1] = 1 µM, MM + chorismate end-products (CM screening medium)
[2] = 5 µM, MM + chorismate end-products (CM screening medium)

Row | Structure (SMILES) | growth inhibition [1] | growth inhibition (1 µM, minimal medium (MM)) | growth inhibition [2] | growth inhibition (5 µM, minimal medium (MM))
1 | CC1CC1C(=O)NC1CCN(CC2(c3ccccc3)CCCCC2)CC1 (centres undefined) | 96.1% | 94.5% | 90.8% | 92%
2 | Cc1ccc2[nH]c(C3CCCNC3)c(-c3ccncc3)c2c1 (centres undefined) | 97.7% | 97.5% | > 100% | 97.4%
3 | NC(CC(=O)c1ccc(Cl)cc1Cl)C(Cl)(Cl)Cl (centres undefined) | < 0% | 11.5% | 18.3% | 23%
4 | Cc1nc(-c2ccccn2)nc(N(C)CCc2ccccc2)c1Cl | 31.5% | 23.4% | 82.9% | 83.8%
5 | COc1ccc(Nc2ccccc2NC(=O)c2ccc(O)nc2)cc1 | 12.7% | < 0% | < 0% | < 0%
6 | Cc1cccc(NC(=O)c2cc(S(=O)(=O)N(C)c3ccc(F)cc3)ccc2Cl)n1 | 86.6% | 82.9% | 87.9% | 91.5%
7 | CN1CCC(NCc2cccc(-c3ccc(S(=O)(=O)NCc4ccccc4)cc3)c2)CC1 | 96.4% | > 100% | 96% | 94.2%
8 | Cc1cc(OCC(=O)NCc2ccccc2)c2cc(Br)ccc2n1 | 12.6% | 3.05% | 56.5% | < 0%
9 | Cc1cc(C(=O)Nc2cnn(Cc3ccc(Cl)cc3Cl)c2)no1 | 80.3% | 72.9% | 88.6% | 87.4%
10 | CC(=O)Nc1ccc(-c2noc(CC3CCCN(Cc4cccc(F)c4C)C3)n2)cc1 (centres undefined) | 25.8% | < 0% | 93.6% | 82%
11 | Clc1ccc(CN2CCN(C3=NCCN3)CC2)cc1Cl | < 0% | < 0% | 48.8% | 10%
12 | O=C(c1ccc(NCCO)cc1)C1C[C@H]1c1ccc(Cl)cc1 (some centres undefined) | 71% | 98.1% | 91.8% | 89%
13 | CCS(=O)(=O)N(Cc1ccco1)Cc1cc2ccc(C)cc2nc1O | 44% | 33.5% | 87.4% | 94.5%
14 | CCn1cnc2c(Nc3cc(F)cc(F)c3)nc(C#N)nc21 | 36.4% | < 0% | 40.3% | < 0%
15 | CN1CCN(S(=O)(=O)c2ccc(-c3ccc4c(Nc5ncc(Cl)cn5)ccnc4c3)cc2)CC1 | 96.5% | 96.3% | 99% | 88.6%
16 | CC[C@@H](CO)NCCN[C@@H](CC)CO | 12.3% | 28.8% | 0.997% | 3.8%
17 | O=C(NC1CCN(c2ccnc3ccccc23)C1)c1cccc(C(F)(F)F)c1 (centres undefined) | 80.7% | > 100% | 96.9% | 66.7%
18 | CC(C)(C)c1cc(C(=O)Nc2cccnc2)cc(C(=O)Nc2cccnc2)c1 | 88.9% | 94.2% | 87.5% | 88.6%
19 | CC(C(=O)N1CCCC1)N1CCN(S(=O)(=O)c2ccc(C(C)(C)C)cc2)CC1 (centres undefined) | 37.6% | 71% | 67.3% | 33.4%
20 | CN(C(=O)c1cc2c(-c3cncnc3)cccc2[nH]1)c1ccccc1 | 48.7% | 56.4% | 96% | 94.3%
21 | CCOc1ccc2cc(-c3nn(CC4CCN(C)CC4)c4ncnc(N)c34)ccc2c1 | 39.8% | 15.5% | 51.2% | 16.8%
22 | c1ccc(Oc2ccc(-c3cc(C4CCOCC4)[nH]n3)cc2)cc1 | 1.03% | < 0% | < 0% | < 0%
23 | Cn1ccnc1CNCCS(=O)(=O)c1cccc(Nc2ccc(-c3cccc(F)c3)cn2)c1 | < 0% | < 0% | 26.9% | 3.75%
24 | COc1cccc(-n2nnnc2S(C)(=O)=O)c1 | 19.7% | 29.5% | 35% | 8.78%

Row | Structure (SMILES) | growth inhibition [1] | growth inhibition (1 µM, minimal medium (MM)) | growth inhibition [2] | growth inhibition (5 µM, minimal medium (MM))
25 | COc1cc(C2=NCCN2)ccc1-c1cn(-c2cccc(C3=NCCN3)c2)nn1 | 68.5% | 86.7% | > 100% | 88.7%
26 | Cc1ccc2nc(C)c(-c3ccn(Cc4ccccc4)n3)n2c1 | 43% | 33.9% | 36.8% | < 0%
27 | CC(Oc1ccccc1)C(=O)Nc1nc(-c2ccccn2)cs1 (centres undefined) | < 0% | 38.4% | 68.6% | 38.2%
28 | O=C(NCc1nnc2n1CCCCC2)c1ccc(-c2ccc(F)cc2)o1 | < 0% | < 0% | < 0% | < 0%
29 | O=C(NCCc1ccn(-c2ccccc2)n1)C1CCCCC1 | 13.1% | 20.1% | < 0% | 3.27%
30 | COc1ccc(-c2nnc3ccc(-c4cccc(C(C)C)c4)cn23)cc1OC | 9.51% | 3.89% | 33.1% | < 0%
31 | O=C(Nc1cccnc1)c1c(O)c2cccc3c2n(c1=O)CC3 | 6.17% | 21.1% | 4.63% | < 0%
32 | CN1CCN(CCCOc2ncc(Nc3ncc(-c4ccc(C(F)(F)F)c(F)c4)nc3C(N)=O)cn2)CC1 | > 100% | > 100% | > 100% | 93.3%
33 | Clc1cccc(CO[C@H]2CCc3ccccc3[C@@H]2n2ccnn2)c1 | 7.57% | < 0% | < 0% | 15.4%
34 | Cc1ccc2nc(Cl)c(CNCc3cccs3)cc2c1 | 49.9% | 31.9% | < 0% | < 0%
35 | O=C(Nc1cccc(Cl)c1)c1cnc(N2CCN(c3ccncc3)CC2)c(Cl)c1 | 90.3% | > 100% | 99.9% | 87.9%
36 | CC(=O)OCC1OC([S-])C(OC(C)=O)C(OC(C)=O)C1OC(C)=O.CCP(CC)CC.[Au+] (centres undefined) | 84.8% | 71.6% | 87.8% | 91.7%
37 | COC(=O)C1=C(C)NC(C)=C(C(=O)OC(C)C)C1c1cccc2nonc12 (centres undefined) | 42% | 24.4% | 28.3% | 18.7%
38 | Nc1ccc(C(=O)Nc2ccc(-c3nc4ccccc4o3)cc2)cc1 | 23.2% | 18.2% | 55.7% | 26.5%
39 | CC(Oc1cccc(Cl)c1)C(=O)Nc1ccc2oc(-c3ccncc3)nc2c1 (centres undefined) | < 0% | 2.28% | < 0% | 3.02%
40 | CC(C)(C)n1nc(Cc2cccc3ccccc23)c2c(N)ncnc21 | < 0% | 18.3% | 39.5% | 29.5%
41 | N#Cc1ccc(-c2cnc(N)c(-c3ccc(C(N)=O)cc3)n2)cc1 | 99.3% | > 100% | > 100% | 89.9%
42 | CO[C@@H](C(=O)N1Cc2[nH]nc(NC(=O)c3ccc(N4CCN(C)CC4)cc3)c2C1)c1ccccc1 | 45.1% | 55.3% | 90% | 90.1%
43 | Nc1nc(N)c2c3c(sc2n1)CN(Cc1ccccc1)CC3 | 55.2% | 96.8% | 60.8% | 91.9%
44 | COc1cccc(-n2nnnc2S(=O)(=O)Cc2ccccc2)c1 | 13.8% | 3.94% | 65.6% | < 0%
45 | CN(C)c1cc(NC(=O)Nc2ccccc2)c2ccccc2n1 | 96% | 95.6% | 88.6% | 87.9%
46 | CCc1ccc([C@@H]2C[C@H](C(F)(F)F)n3ncc(C(=O)NCc4ccc(OC)cc4)c3N2)cc1 | 31% | 6.61% | 24.8% | 3.56%
47 | COc1ccc2nc(C)cc(OCC(=O)NCc3ccccc3)c2c1 | 25.1% | 2.13% | 21.9% | 2.43%
48 | N=C(N)c1ccc(-c2cc(-c3ccccc3)on2)cc1 | 2.89% | 5.06% | 86.7% | 71.2%

Row | Structure (SMILES) | growth inhibition [1] | growth inhibition (1 µM, minimal medium (MM)) | growth inhibition [2] | growth inhibition (5 µM, minimal medium (MM))
49 | CC(C)(C)C(=O)N(CCCCCCN1C[C@H](O)[C@@H](O)[C@H](O)[C@H]1CO)C1CCCCCC1 | 28.4% | < 0% | < 0% | < 0%
50 | O=C(Nc1nc(-c2ccccn2)cs1)C1CC1c1ccccc1F (centres undefined) | 16% | < 0% | 54.3% | 26.1%
51 | O=C(Nc1ccccc1-c1nc2c(C(=O)O)cccc2o1)c1ccccc1 | < 0% | 0.353% | < 0% | < 0%
52 | COc1ccc(C2CC(c3cccs3)=NN2C(=O)c2ccco2)cc1OC (centres undefined) | 91.4% | 89.5% | 91.4% | 93.4%
53 | Cc1ccc(C(=O)Nc2ccc(S(=O)(=O)O)c3cc(S(=O)(=O)O)cc(S(=O)(=O)O)c23)cc1NC(=O)c1cccc(NC(=O)Nc2cccc(C(=O)Nc3cc(C(=O)Nc4ccc(S(=O)(=O)O)c5cc(S(=O)(=O)O)cc(S(=O)(=O)O)c45)ccc3C)c2)c1 | < 0% | < 0% | < 0% | 12.6%
54 | COc1ccc(-c2cncc3ccc(C(=O)NCCCn4ccnc4)nc23)cc1 | 22.9% | 72% | 84.4% | 92.4%
55 | Clc1cccc(C(c2ccc(CN3CCNCC3)cc2)n2ccnc2)c1 (centres undefined) | 93.2% | > 100% | 93.5% | 91.5%
56 | c1ccc(Oc2ccc(-c3cncc(-c4ccc5[nH]ccc5c4)n3)cc2)cc1 | > 100% | < 0% | 86.5% | 91.5%
57 | CC1=Nc2ccc(Cl)cc2C(c2ccccc2)N1CCNC(=O)CN(C)C (centres undefined) | 49% | 19% | > 100% | 89.7%
58 | COc1ccc(-c2cnc3ccc(NCc4ccc(S(N)(=O)=O)cc4)nn23)cn1 | 73.3% | 77.2% | 95.9% | 92.1%
59 | Cc1cc2ccccc2n1CC(=O)N1CC(C(=O)N2CCCCC2)Oc2ccccc21 (centres undefined) | 97.2% | 95.9% | 96.1% | 98%
60 | CC(C)n1nc(-c2cc3c(Cl)cccc3[nH]2)c2c(N)ncnc21 | 50.4% | 16% | 57.9% | 15.9%
61 | Cc1cc(OCC(=O)Nc2ccc(C(C)C)cc2)n(C)c(=O)c1C#N | 18.1% | 33% | 18.4% | 21%
62 | CC(C)(C)n1nc(-c2ccccc2)c2c(N)ncnc21 | 20.8% | 20.3% | 38.5% | < 0%
63 | CCc1c(C)nc(-n2nc(C)cc2NC(=O)c2ccccc2SC)[nH]c1=O | 72.1% | 60.2% | 86.1% | 79.9%
64 | COc1ccc(C2(C(=O)Nc3ccc(Br)cc3)CCCC2)cc1 | 15.3% | 2.06% | < 0% | 2.98%
65 | Cc1nnc(NCc2cccc(Cl)c2)c2ccccc12 | 37.2% | 4.12% | 4.67% | < 0%
66 | c1ccc(Oc2ccc(-c3cc(N4CCNCC4)[nH]n3)cc2)cc1 | 32.1% | 29.2% | 40.3% | 34.4%
67 | Cc1c[nH]c(CCNC(=O)c2cc(-c3ccc(Cl)cc3)cs2)n1 | > 100% | > 100% | 97.3% | 94.7%
68 | COc1ccc(CN2CCOc3ccc(C(C)(O)CN(C)C)cc3C2)cc1C (centres undefined) | 78.6% | 75% | 66.7% | 21.7%
69 | COc1cccc(CC(=O)N2CCC(n3c(C)nc4ccc(F)cc43)CC2)c1 | > 100% | > 100% | > 100% | 95.6%
70 | COc1cccc(OCC(=O)c2ccc(Br)cc2)c1 | < 0% | < 0% | < 0% | < 0%
71 | CC(=O)NCC1CN(c2ccc(-c3ccc(CO)cc3)c(F)c2)C(=O)O1 (centres undefined) | < 0% | 7.91% | 31.4% | 17.6%
